For one molecule, outcome results are on record in PubChem BioAssay AID651911 (Vanderbilt Specialized Chemistry Center, 2012).

In this assay the target is Histone deacetylase 11 (Homo sapiens) (UniProt Q96DB2). Nature of the assay: HDAC11 deacetylase inhibition, profiling panel, selectivity assay for E-cadherin restoration project, biochemical, human (AID 651911).

Calls of active or inactive are those of the source. How the calls were made is not given here.

Histone deacetylase 11 (Homo sapiens), sequence (Q96DB2 whole entry, looked up): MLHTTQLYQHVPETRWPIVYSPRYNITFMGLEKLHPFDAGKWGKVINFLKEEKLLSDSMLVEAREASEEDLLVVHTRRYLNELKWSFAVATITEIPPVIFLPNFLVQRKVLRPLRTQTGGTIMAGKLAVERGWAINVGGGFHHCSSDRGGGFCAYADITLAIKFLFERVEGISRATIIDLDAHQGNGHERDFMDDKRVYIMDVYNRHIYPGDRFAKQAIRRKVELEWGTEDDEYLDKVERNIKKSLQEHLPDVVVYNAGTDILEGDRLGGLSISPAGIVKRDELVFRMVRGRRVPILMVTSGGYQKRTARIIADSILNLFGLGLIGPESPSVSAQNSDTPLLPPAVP

On to `O=C(NCCCNC(=O)c1ccc[nH]c1=O)c1cc(-c2ccccc2)on1`, for which the outcome was inactive.
